Our source for the inhibition values is PubChem BioAssay AID485317 (Broad Institute, 2010).

As a reminder, the inhibition is the change of the read-out against control, counted positive when it falls.

Screen size: about 290,000 compounds; about 11,000 (3.8%) were called active.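 The calls were made as follows: active = mean replicate inhibition above about 79%, with every replicate also reaching it (limit read from the data); inconclusive = only one of the two criteria met; inactive = mean below limit and not every replicate reaching it.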 What follows is part of a selection rich in actives, with near analogues and random picks from the rest.

For the test, the target named is FAD-linked sulfhydryl oxidase ALR (Homo sapiens) (UniProt P55789). Nature of the test: ALR-catalysed DTT oxidation blockers – biochemical, H2O2 detection, HRP-luminol luminescence, single point, primary screen (AID 485317). Conditions: purified ALR, active compounds read high, concentration not given here.
Sequence of FAD-linked sulfhydryl oxidase ALR (Homo sapiens) (P55789 whole entry, looked up): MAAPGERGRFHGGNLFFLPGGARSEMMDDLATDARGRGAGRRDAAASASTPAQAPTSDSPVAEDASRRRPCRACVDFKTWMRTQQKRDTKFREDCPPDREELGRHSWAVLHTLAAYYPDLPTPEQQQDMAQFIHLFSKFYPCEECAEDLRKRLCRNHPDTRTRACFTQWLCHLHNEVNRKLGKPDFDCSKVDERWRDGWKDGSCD
On to `O=C1N=C(N2CCCC2)S/C1=C\c1cccc(Br)c1`, for which the inhibition was 8.82% (inactive).

Regarding `COc1ccccc1N(CC(=O)Nc1ccc(C)cc1Cl)S(=O)(=O)c1cccs1`, the inhibition is -3.47% (inactive).

As to `COc1ccc2cc(CCl)c(Cl)nc2c1`, the inhibition was 98% (active).

Regarding `O=C(COc1ccc2c3c(c(=O)oc2c1)CCCC3)NCC(O)c1ccccc1` (stereo unspecified), the inhibition is -0.0443% (inactive).

With `CCC(C)c1ccc(NC(=O)COC(=O)C2CCCC2)cc1` (stereo unspecified), the inhibition was 0.804% (inactive).

As for `COc1ccc(OC)c(S(=O)(=O)Nc2c(C)nn(C)c2C)c1`, the inhibition is -0.73% (inactive).

Take `Cc1ccc(N2C(=O)C3C(c4ccccc4)(C2=O)C3(c2ccccc2)c2ccccc2)cc1` (stereo unspecified): the inhibition was -4.39% (inactive).

As for `CC(=O)Nc1ccc(S(=O)(=O)NC(C)C(=O)OCCOc2ccc(F)cc2)cc1` (stereo unspecified), the inhibition was 0.524% (inactive).

On to `N#CCN(C(=O)COC(=O)C1CC2CCCC(C1)C2=O)c1ccccc1` (stereo unspecified), for which the inhibition was -1.07% (inactive).

On to `CCCc1nc2c(c(=O)c3ccccc3n2C)c(=O)n1-c1cc(C)cc(C)c1`, for which the inhibition is 9.11% (inactive).

Take `COc1ccc2sc(-c3ccc(S(C)(=O)=O)cc3)c(C#Cc3cncn3C)c2c1`: the inhibition was 1.35% (inactive).

Consider `O=C(Nc1ccccc1N1CCCC1)c1ccc2ccccc2c1`, for which the inhibition is 77% (active).

As for `Cc1cc(=O)oc2c(C)c(OC(C)C(=O)NC3CCN(Cc4ccccc4)CC3)ccc12` (stereo unspecified), the inhibition was 2.88% (inactive).

Consider `CC(=O)Nc1ccc(Nc2c3ccccc3nc3ccccc23)cc1`, for which the inhibition is 89.9% (active).

In the case of `CN(C)C(=O)N=NC(=O)N(C)C`, the inhibition was -21.7% (inactive).

With `Cc1cccc(C(=O)N[C@H](C(=O)NCc2cccs2)C(C)C)c1`, the inhibition is 0.403% (inactive).

As to `COc1ccc(C(=O)N2CCN(c3ccc(C(C)=O)cc3F)CC2)cc1S(=O)(=O)NC1CC1`, the inhibition is 2.33% (inactive).

Turning to `CN(C)c1ccc(NC(=O)CSc2n[nH]c(-c3ccco3)n2)cc1`, the inhibition was 98.9% (active).

With `N=C(N)SCc1cccc2ccccc12`, the inhibition is 99.3% (active).

Take `OCCNc1nc(Nc2ccc(Cl)c(Cl)c2)nc2ccccc12`: the inhibition was 19.6% (inactive).

For `O=C(CCCCO)c1ccc(O)c(Cl)c1`, the inhibition was 7.83% (inactive).

On to `O=C(OCC(=O)N1CCN(C(=O)c2ccco2)CC1)c1c(Cl)cccc1Cl`, for which the inhibition is -7.05% (inactive).

Regarding `O=C(NC(=S)Nc1ccc(NC(=O)c2cccs2)cc1)c1ccc([N+](=O)[O-])cc1`, the inhibition was -3.61% (inactive).

As to `COc1ccccc1N1CCC(N2CCN(CC(C)(C)C)C(CCO)C2)CC1` (stereo unspecified), the inhibition was 21.8% (inactive).

As to `COc1ccccc1N(CCOc1ccccc1)S(=O)(=O)c1ccccc1`, the inhibition is -0.946% (inactive).

Take `COc1ccccc1C1C2=C(COC2=O)Nc2cc3c(cc21)OCO3` (stereo unspecified): the inhibition was 97.9% (active).

Consider `Cc1cccc(N2CCN(C(=O)C3CCN(S(=O)(=O)c4cnc[nH]4)CC3)CC2)c1C`, for which the inhibition was 0.188% (inactive).

On to `COc1ccc(F)cc1C(=O)COC(=O)c1n[nH]c(=O)c2ccccc12`, for which the inhibition was -1.76% (inactive).

`COc1cc(/C=N/NC(=O)c2ccc(N3CCCC3=O)cc2)ccc1O`: the inhibition was 28% (inactive).

As to `CCCNC(=O)c1onc(CSc2ccc(F)cc2)c1C(=O)NC(C)C`, the inhibition is 3.87% (inactive).

For the compound `CCN(CC)c1ccc(/C=N/NC(=O)CNC(=O)c2cccnc2)cc1`, the inhibition is 98.6% (active).

Turning to `S=C(Nc1ccc(Br)cc1Cl)NC1CCN(Cc2ccccc2)CC1`, the inhibition is -0.861% (inactive).

Regarding `O=C(COC(=O)c1ccco1)Nc1ccc(Cl)cn1`, the inhibition was -2.69% (inactive).

On to `O=C(NNC(=O)c1ccc(-n2cncn2)c([N+](=O)[O-])c1)c1ccccc1`, for which the inhibition is -16.9% (inactive).

For the compound `COc1ccccc1N1CCN(/N=C/c2ccc(O)cc2O)CC1`, the inhibition is 1.54% (inactive).

For `CC(C)(C)OC(=O)Nc1ccc([C@@H](NC(=O)OC(C)(C)C)C(=O)OC(C)(C)C)cc1`, the inhibition is 2.09% (inactive).

As to `O=C(O)c1cccc(S(=O)(=O)Nc2ccc(O)cc2Sc2nc3ccccc3s2)c1`, the inhibition was 98.9% (active).

Regarding `CCOc1ccc(-c2nc(C)sc2CC(=O)O)cc1`, the inhibition was -6.6% (inactive).

With `N#Cc1c(-c2cccs2)nc(SCC(=O)c2ccc(Br)cc2)[nH]c1=O`, the inhibition is 98.5% (active).

For the compound `CCN(CC(=O)Nc1ccccc1OC)C(=O)CC1CC2CCC1C2` (stereo unspecified), the inhibition is 1.64% (inactive).

Regarding `CO[C@@H]1[C@@H](OC(N)=O)[C@@H](O)C(Oc2ccc3c(O)c(NC(=O)c4ccc(O)c(CC=C(C)C)c4)c(=O)oc3c2C)OC1(C)C` (stereo partly specified), the inhibition is 1.83% (inactive).

On to `Cc1ccccc1N1CC(C(=O)Nc2ccc(S(=O)(=O)N3CCCC3)cc2)CC1=O` (stereo unspecified), for which the inhibition is -9.58% (inactive).

Take `Cc1sc2nc(CSCC(=O)Nc3c(Cl)cccc3Cl)[nH]c(=O)c2c1C`: the inhibition was 36.7% (inactive).

Turning to `Oc1c(C=Nc2cccc3nsnc23)ccc2ccccc12`, the inhibition is 25.2% (inactive).

In the case of `CCCCCCc1cc2cc(-c3nnc(-c4ccccc4)o3)c(=O)oc2cc1O`, the inhibition is 1.08% (inactive).

Turning to `CCCN(CC1CC1)C(=S)NC(=O)c1ccccc1Br`, the inhibition is -2.06% (inactive).

`C=C(C)CNC(=S)/N=c1\scc(C)n1CC`: the inhibition is 18% (inactive).

Regarding `Cc1cc(NC(=O)COc2ccc(Cl)cc2Cl)n(CCC#N)n1`, the inhibition was -11.3% (inactive).

As to `CC(C)(C)Nc1c(-c2cccs2)nc2ccccn12`, the inhibition is 98.7% (active).

Take `CCCOc1ccc(Cn2ccnc2)cc1[N+](=O)[O-]`: the inhibition was -2.35% (inactive).

As for `COC(=O)c1cccc(NC(=O)c2cccc(N3C(=O)CCC3=O)c2)c1`, the inhibition was -1.61% (inactive).

Turning to `O=C1C=C(c2cccc(Br)c2)C[C@@H](c2ccc(F)cc2)C1`, the inhibition was -0.0525% (inactive).

Turning to `O=C(O)Cc1ccc(NCc2ccccc2Cl)cc1`, the inhibition was 97.2% (active).

As for `Cc1ccccc1NC(=O)NCc1ccco1`, the inhibition was -5.6% (inactive).

Regarding `CCOC(=O)c1c(-c2ccc(C)cc2)csc1/N=C(\C)C1=C(O)c2ccccc2C1=O`, the inhibition is 1.75% (inactive).

For the compound `COc1ccc(N=Cc2c(O)[nH]c3ccccc23)cc1OC`, the inhibition was 99.3% (active).

Turning to `CCCn1c(CCNc2nc(-c3ccc(OC)cc3)cs2)nc2ccccc21`, the inhibition is 12.7% (inactive).

With `O=C(C1CC(=O)N(C2CCCCC2)C1)N1CCN(c2ccccc2)CC1` (stereo unspecified), the inhibition is 68.2% (inactive).

As to `CC(C)(C)c1nnc(N/N=C/c2ccc(O)cc2)n(N)c1=O`, the inhibition is 98.8% (active).

Turning to `COC(=O)c1ccc(COc2ccc(/C=N/NC(=O)C(=O)Nc3ccc(OC)cc3)cc2OC)o1`, the inhibition was -5.05% (inactive).

As for `CC12CCC(=O)N1C(C(=O)NCCN1C(=O)S/C(=C\c3ccccc3F)C1=O)CS2` (stereo unspecified), the inhibition is -5.02% (inactive).
